B1: ATGCCCCG (ssRNA)
RNA 1: GAGUUCUACAGUCCGACGAUCCCAACAUGCCCCGCACCUGGAAUUCUCGGGUGCCAA
RNA 2: UGGAGUGUGACAAUGGUGUUUG
DNA 1: GATCGTCGGACTGTAGAACTC
DNA 2: TTGGCACCCGAGAATTCCA
modifications: constant regions annealed to DNA blockers; guide miR-122 5' phosphate
B2: GCGCCTCG (ssRNA)
RNA 1: GAGUUCUACAGUCCGACGAUCCCAACGCGCCUCGCACCUGGAAUUCUCGGGUGCCAA
RNA 2: UGGAGUGUGACAAUGGUGUUUG
DNA 1: GATCGTCGGACTGTAGAACTC
DNA 2: TTGGCACCCGAGAATTCCA
modifications: constant regions annealed to DNA blockers; guide miR-122 5' phosphate
B3: ACGTCCTG (ssRNA)
RNA 1: GAGUUCUACAGUCCGACGAUCCCAACACGUCCUGCACCUGGAAUUCUCGGGUGCCAA
RNA 2: UGGAGUGUGACAAUGGUGUUUG
DNA 1: GATCGTCGGACTGTAGAACTC
DNA 2: TTGGCACCCGAGAATTCCA
modifications: constant regions annealed to DNA blockers; guide miR-122 5' phosphate
B4: GTGTCCTA (ssRNA)
RNA 1: GAGUUCUACAGUCCGACGAUCCCAACGUGUCCUACACCUGGAAUUCUCGGGUGCCAA
RNA 2: UGGAGUGUGACAAUGGUGUUUG
DNA 1: GATCGTCGGACTGTAGAACTC
DNA 2: TTGGCACCCGAGAATTCCA
modifications: constant regions annealed to DNA blockers; guide miR-122 5' phosphate
B5: ACGTCTCG (ssRNA)
RNA 1: GAGUUCUACAGUCCGACGAUCCCAACACGUCUCGCACCUGGAAUUCUCGGGUGCCAA
RNA 2: UGGAGUGUGACAAUGGUGUUUG
DNA 1: GATCGTCGGACTGTAGAACTC
DNA 2: TTGGCACCCGAGAATTCCA
modifications: constant regions annealed to DNA blockers; guide miR-122 5' phosphate
B6: GCATCCTA (ssRNA)
RNA 1: GAGUUCUACAGUCCGACGAUCCCAACGCAUCCUACACCUGGAAUUCUCGGGUGCCAA
RNA 2: UGGAGUGUGACAAUGGUGUUUG
DNA 1: GATCGTCGGACTGTAGAACTC
DNA 2: TTGGCACCCGAGAATTCCA
modifications: constant regions annealed to DNA blockers; guide miR-122 5' phosphate
B7: ATGCCTTA (ssRNA)
RNA 1: GAGUUCUACAGUCCGACGAUCCCAACAUGCCUUACACCUGGAAUUCUCGGGUGCCAA
RNA 2: UGGAGUGUGACAAUGGUGUUUG
DNA 1: GATCGTCGGACTGTAGAACTC
DNA 2: TTGGCACCCGAGAATTCCA
modifications: constant regions annealed to DNA blockers; guide miR-122 5' phosphate
B8: ATATCTTG (ssRNA)
RNA 1: GAGUUCUACAGUCCGACGAUCCCAACAUAUCUUGCACCUGGAAUUCUCGGGUGCCAA
RNA 2: UGGAGUGUGACAAUGGUGUUUG
DNA 1: GATCGTCGGACTGTAGAACTC
DNA 2: TTGGCACCCGAGAATTCCA
modifications: constant regions annealed to DNA blockers; guide miR-122 5' phosphate
B9: ACGTTCTA (ssRNA)
RNA 1: GAGUUCUACAGUCCGACGAUCCCAACACGUUCUACACCUGGAAUUCUCGGGUGCCAA
RNA 2: UGGAGUGUGACAAUGGUGUUUG
DNA 1: GATCGTCGGACTGTAGAACTC
DNA 2: TTGGCACCCGAGAATTCCA
modifications: constant regions annealed to DNA blockers; guide miR-122 5' phosphate
B10: GCACCCTA (ssRNA)
RNA 1: GAGUUCUACAGUCCGACGAUCCCAACGCACCCUACACCUGGAAUUCUCGGGUGCCAA
RNA 2: UGGAGUGUGACAAUGGUGUUUG
DNA 1: GATCGTCGGACTGTAGAACTC
DNA 2: TTGGCACCCGAGAATTCCA
modifications: constant regions annealed to DNA blockers; guide miR-122 5' phosphate
B11: GTGTTTTA (ssRNA)
RNA 1: GAGUUCUACAGUCCGACGAUCCCAACGUGUUUUACACCUGGAAUUCUCGGGUGCCAA
RNA 2: UGGAGUGUGACAAUGGUGUUUG
DNA 1: GATCGTCGGACTGTAGAACTC
DNA 2: TTGGCACCCGAGAATTCCA
modifications: constant regions annealed to DNA blockers; guide miR-122 5' phosphate
B12: GCGCCTTG (ssRNA)
RNA 1: GAGUUCUACAGUCCGACGAUCCCAACGCGCCUUGCACCUGGAAUUCUCGGGUGCCAA
RNA 2: UGGAGUGUGACAAUGGUGUUUG
DNA 1: GATCGTCGGACTGTAGAACTC
DNA 2: TTGGCACCCGAGAATTCCA
modifications: constant regions annealed to DNA blockers; guide miR-122 5' phosphate
B13: GTGTTTCA (ssRNA)
RNA 1: GAGUUCUACAGUCCGACGAUCCCAACGUGUUUCACACCUGGAAUUCUCGGGUGCCAA
RNA 2: UGGAGUGUGACAAUGGUGUUUG
DNA 1: GATCGTCGGACTGTAGAACTC
DNA 2: TTGGCACCCGAGAATTCCA
modifications: constant regions annealed to DNA blockers; guide miR-122 5' phosphate
B14: ACGCCTTG (ssRNA)
RNA 1: GAGUUCUACAGUCCGACGAUCCCAACACGCCUUGCACCUGGAAUUCUCGGGUGCCAA
RNA 2: UGGAGUGUGACAAUGGUGUUUG
DNA 1: GATCGTCGGACTGTAGAACTC
DNA 2: TTGGCACCCGAGAATTCCA
modifications: constant regions annealed to DNA blockers; guide miR-122 5' phosphate
B15: GTATCCTA (ssRNA)
RNA 1: GAGUUCUACAGUCCGACGAUCCCAACGUAUCCUACACCUGGAAUUCUCGGGUGCCAA
RNA 2: UGGAGUGUGACAAUGGUGUUUG
DNA 1: GATCGTCGGACTGTAGAACTC
DNA 2: TTGGCACCCGAGAATTCCA
modifications: constant regions annealed to DNA blockers; guide miR-122 5' phosphate
B16: GCGTTTTA (ssRNA)
RNA 1: GAGUUCUACAGUCCGACGAUCCCAACGCGUUUUACACCUGGAAUUCUCGGGUGCCAA
RNA 2: UGGAGUGUGACAAUGGUGUUUG
DNA 1: GATCGTCGGACTGTAGAACTC
DNA 2: TTGGCACCCGAGAATTCCA
modifications: constant regions annealed to DNA blockers; guide miR-122 5' phosphate
B17: GTACTTTA (ssRNA)
RNA 1: GAGUUCUACAGUCCGACGAUCCCAACGUACUUUACACCUGGAAUUCUCGGGUGCCAA
RNA 2: UGGAGUGUGACAAUGGUGUUUG
DNA 1: GATCGTCGGACTGTAGAACTC
DNA 2: TTGGCACCCGAGAATTCCA
modifications: constant regions annealed to DNA blockers; guide miR-122 5' phosphate
B18: GCGTTTCG (ssRNA)
RNA 1: GAGUUCUACAGUCCGACGAUCCCAACGCGUUUCGCACCUGGAAUUCUCGGGUGCCAA
RNA 2: UGGAGUGUGACAAUGGUGUUUG
DNA 1: GATCGTCGGACTGTAGAACTC
DNA 2: TTGGCACCCGAGAATTCCA
modifications: constant regions annealed to DNA blockers; guide miR-122 5' phosphate
B19: GCATCCCA (ssRNA)
RNA 1: GAGUUCUACAGUCCGACGAUCCCAACGCAUCCCACACCUGGAAUUCUCGGGUGCCAA
RNA 2: UGGAGUGUGACAAUGGUGUUUG
DNA 1: GATCGTCGGACTGTAGAACTC
DNA 2: TTGGCACCCGAGAATTCCA
modifications: constant regions annealed to DNA blockers; guide miR-122 5' phosphate
B20: GCACCTCG (ssRNA)
RNA 1: GAGUUCUACAGUCCGACGAUCCCAACGCACCUCGCACCUGGAAUUCUCGGGUGCCAA
RNA 2: UGGAGUGUGACAAUGGUGUUUG
DNA 1: GATCGTCGGACTGTAGAACTC
DNA 2: TTGGCACCCGAGAATTCCA
modifications: constant regions annealed to DNA blockers; guide miR-122 5' phosphate
B21: GTGCCTTG (ssRNA)
RNA 1: GAGUUCUACAGUCCGACGAUCCCAACGUGCCUUGCACCUGGAAUUCUCGGGUGCCAA
RNA 2: UGGAGUGUGACAAUGGUGUUUG
DNA 1: GATCGTCGGACTGTAGAACTC
DNA 2: TTGGCACCCGAGAATTCCA
modifications: constant regions annealed to DNA blockers; guide miR-122 5' phosphate
B22: ATGTTTTG (ssRNA)
RNA 1: GAGUUCUACAGUCCGACGAUCCCAACAUGUUUUGCACCUGGAAUUCUCGGGUGCCAA
RNA 2: UGGAGUGUGACAAUGGUGUUUG
DNA 1: GATCGTCGGACTGTAGAACTC
DNA 2: TTGGCACCCGAGAATTCCA
modifications: constant regions annealed to DNA blockers; guide miR-122 5' phosphate

What was measured:
Assay in all cases: RNA Bind-n-Seq (nitrocellulose filter binding and sequencing); miR-122 guide loaded in AGO2; 60 min incubation; 30 mM Tris pH 8.0, 100 mM potassium acetate, 2 mM magnesium acetate, 0.5 mM TCEP, 0.005% NP-40, 0.01 mg/ml yeast tRNA; 3 nM AGO2-miR-122, 100 nM RNA library; 60; high values mean tight binding
Conditions in all cases: protein: recombinant; tags: His6 (N-terminal, pFastBac HTA)
AGO2 L192P = AGO2 L192P (Homo sapiens, UniProt Q9UKV8 1-859, L192P;S387D;S824A;S828D;S831D;S834A)
Procedure, shortened: (§1)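 His-tagged AGO2 was expressed in Sf9 insect cells by baculovirus, loaded with a synthetic guide RNA, and purified by Ni-NTA and a biotinylated capture oligo. Bound RNA was extracted, reverse-transcribed, barcode-amplified and Illumina-sequenced. Fold enrichment is each sequence's read fraction divided by its input-library read fraction.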

AGO2 A367P = AGO2 A367P (Homo sapiens, UniProt Q9UKV8 1-859, A367P;S387D;S824A;S828D;S831D;S834A)
Procedure, shortened: as §1

AGO2 T357M = AGO2 T357M (Homo sapiens, UniProt Q9UKV8 1-859, T357M;S387D;S824A;S828D;S831D;S834A)
Procedure, shortened: as §1

AGO2 F182del = AGO2 F182del (Homo sapiens, UniProt Q9UKV8 1-859, S387D;S824A;S828D;S831D;S834A;del182-182)
Procedure, shortened: as §1

Sequence of AGO2 L192P (Q9UKV8 whole entry L192P/S387D/S824A/S828D/S831D/S834A): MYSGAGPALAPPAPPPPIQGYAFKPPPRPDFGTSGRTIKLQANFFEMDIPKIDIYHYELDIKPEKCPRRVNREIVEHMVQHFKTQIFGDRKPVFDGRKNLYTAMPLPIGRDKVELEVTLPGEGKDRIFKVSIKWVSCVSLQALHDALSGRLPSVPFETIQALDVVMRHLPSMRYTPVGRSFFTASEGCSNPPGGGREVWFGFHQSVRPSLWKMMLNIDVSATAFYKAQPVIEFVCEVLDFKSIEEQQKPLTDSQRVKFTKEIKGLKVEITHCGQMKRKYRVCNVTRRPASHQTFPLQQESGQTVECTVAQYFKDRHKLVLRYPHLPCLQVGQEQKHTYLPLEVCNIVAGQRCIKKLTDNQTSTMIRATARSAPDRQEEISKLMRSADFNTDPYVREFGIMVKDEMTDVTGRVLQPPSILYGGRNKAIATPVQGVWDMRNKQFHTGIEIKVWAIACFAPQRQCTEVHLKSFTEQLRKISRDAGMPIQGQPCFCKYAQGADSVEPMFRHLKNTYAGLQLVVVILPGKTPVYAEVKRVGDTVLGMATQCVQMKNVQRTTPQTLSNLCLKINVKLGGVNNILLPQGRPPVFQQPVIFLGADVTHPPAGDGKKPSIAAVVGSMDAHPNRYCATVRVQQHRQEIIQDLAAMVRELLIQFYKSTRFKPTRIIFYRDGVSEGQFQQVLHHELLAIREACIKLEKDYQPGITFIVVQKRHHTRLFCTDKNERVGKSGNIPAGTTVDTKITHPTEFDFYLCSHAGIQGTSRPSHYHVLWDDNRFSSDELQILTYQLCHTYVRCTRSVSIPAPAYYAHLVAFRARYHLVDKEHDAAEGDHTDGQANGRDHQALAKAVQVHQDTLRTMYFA
Sequence of AGO2 A367P (Q9UKV8 whole entry A367P/S387D/S824A/S828D/S831D/S834A): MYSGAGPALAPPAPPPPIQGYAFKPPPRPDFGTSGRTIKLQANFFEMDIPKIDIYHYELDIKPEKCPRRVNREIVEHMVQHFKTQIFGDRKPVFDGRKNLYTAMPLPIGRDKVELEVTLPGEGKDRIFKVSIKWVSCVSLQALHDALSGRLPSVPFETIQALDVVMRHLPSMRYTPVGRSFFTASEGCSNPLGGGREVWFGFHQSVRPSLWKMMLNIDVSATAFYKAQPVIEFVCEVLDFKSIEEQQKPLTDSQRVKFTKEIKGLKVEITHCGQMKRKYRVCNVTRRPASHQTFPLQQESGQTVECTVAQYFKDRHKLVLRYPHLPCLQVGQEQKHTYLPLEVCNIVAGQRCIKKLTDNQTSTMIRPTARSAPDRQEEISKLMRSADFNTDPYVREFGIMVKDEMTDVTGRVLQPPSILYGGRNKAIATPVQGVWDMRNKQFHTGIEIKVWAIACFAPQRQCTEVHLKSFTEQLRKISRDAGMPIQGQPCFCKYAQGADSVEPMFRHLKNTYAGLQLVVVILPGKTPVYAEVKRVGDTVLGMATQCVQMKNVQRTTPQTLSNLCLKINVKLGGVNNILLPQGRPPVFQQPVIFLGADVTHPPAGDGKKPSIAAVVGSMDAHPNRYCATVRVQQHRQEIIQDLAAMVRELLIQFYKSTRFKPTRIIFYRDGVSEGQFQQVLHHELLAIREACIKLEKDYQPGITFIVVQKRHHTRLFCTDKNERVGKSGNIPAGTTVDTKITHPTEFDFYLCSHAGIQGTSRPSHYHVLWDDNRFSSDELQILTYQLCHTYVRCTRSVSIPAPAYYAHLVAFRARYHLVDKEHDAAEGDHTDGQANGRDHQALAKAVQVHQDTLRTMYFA
Sequence of AGO2 F182del (Q9UKV8 other isoform, or with tags, fused parts or gaps S387D;S824A;S828D;S831D;S834A;del182-182): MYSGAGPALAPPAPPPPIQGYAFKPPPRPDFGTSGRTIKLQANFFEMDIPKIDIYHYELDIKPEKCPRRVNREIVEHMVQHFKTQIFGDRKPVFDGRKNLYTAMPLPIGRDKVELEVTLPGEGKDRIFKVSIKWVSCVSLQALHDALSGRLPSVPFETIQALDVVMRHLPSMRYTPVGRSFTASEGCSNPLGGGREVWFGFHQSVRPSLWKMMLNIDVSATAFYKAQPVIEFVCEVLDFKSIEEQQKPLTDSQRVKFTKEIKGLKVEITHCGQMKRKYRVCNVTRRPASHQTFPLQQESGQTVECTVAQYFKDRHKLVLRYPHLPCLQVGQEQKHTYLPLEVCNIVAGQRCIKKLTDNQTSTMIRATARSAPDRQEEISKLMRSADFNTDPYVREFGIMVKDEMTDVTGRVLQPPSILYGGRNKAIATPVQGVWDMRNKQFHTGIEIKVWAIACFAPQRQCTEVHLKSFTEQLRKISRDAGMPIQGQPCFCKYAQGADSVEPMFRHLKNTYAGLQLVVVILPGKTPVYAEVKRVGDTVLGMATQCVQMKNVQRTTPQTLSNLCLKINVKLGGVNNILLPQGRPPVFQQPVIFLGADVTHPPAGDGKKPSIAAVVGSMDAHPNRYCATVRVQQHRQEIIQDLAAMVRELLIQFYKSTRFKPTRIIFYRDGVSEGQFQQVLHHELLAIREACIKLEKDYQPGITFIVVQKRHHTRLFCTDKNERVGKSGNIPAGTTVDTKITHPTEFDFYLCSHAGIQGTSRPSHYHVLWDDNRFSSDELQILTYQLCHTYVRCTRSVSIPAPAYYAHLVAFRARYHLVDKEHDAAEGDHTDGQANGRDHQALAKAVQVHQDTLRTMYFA
Sequence of AGO2 T357M (Q9UKV8 whole entry T357M/S387D/S824A/S828D/S831D/S834A): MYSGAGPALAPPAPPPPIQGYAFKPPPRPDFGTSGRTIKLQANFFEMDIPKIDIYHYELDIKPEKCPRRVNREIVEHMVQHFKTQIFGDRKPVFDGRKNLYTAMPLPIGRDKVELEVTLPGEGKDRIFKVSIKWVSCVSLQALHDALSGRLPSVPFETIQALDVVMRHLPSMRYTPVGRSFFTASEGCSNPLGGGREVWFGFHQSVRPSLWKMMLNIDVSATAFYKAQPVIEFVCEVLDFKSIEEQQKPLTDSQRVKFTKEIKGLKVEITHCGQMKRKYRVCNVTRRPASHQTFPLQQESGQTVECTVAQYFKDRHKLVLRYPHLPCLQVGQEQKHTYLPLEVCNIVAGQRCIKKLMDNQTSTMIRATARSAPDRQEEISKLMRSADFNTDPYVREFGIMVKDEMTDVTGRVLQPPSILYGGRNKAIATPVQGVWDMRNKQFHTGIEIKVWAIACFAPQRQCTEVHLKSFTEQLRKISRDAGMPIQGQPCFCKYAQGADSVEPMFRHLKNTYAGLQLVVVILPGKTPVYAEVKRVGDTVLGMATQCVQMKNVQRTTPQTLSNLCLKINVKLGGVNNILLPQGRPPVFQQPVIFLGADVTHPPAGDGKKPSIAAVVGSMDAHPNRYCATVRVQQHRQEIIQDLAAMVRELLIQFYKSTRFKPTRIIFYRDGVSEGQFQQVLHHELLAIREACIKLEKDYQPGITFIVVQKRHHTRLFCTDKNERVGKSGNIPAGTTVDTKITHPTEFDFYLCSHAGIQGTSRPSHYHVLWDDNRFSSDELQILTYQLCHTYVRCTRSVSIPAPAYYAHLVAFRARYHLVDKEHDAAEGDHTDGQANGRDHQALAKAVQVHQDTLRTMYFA

Binder	binding signal (AGO2 L192P)	binding signal (AGO2 A367P)	binding signal (AGO2 T357M)	binding signal (AGO2 F182del)
B1	0.377 fold enrichment over input	0.134 fold enrichment over input	0.489 fold enrichment over input	–
B2	0.37 fold enrichment over input	0.145 fold enrichment over input	0.55 fold enrichment over input	–
B3	0.312 fold enrichment over input	0.143 fold enrichment over input	0.434 fold enrichment over input	–
B4	0.451 fold enrichment over input	0.158 fold enrichment over input	0.528 fold enrichment over input	–
B5	0.32 fold enrichment over input	0.146 fold enrichment over input	0.421 fold enrichment over input	–
B6	0.47 fold enrichment over input	0.168 fold enrichment over input	0.563 fold enrichment over input	–
B7	0.434 fold enrichment over input	0.179 fold enrichment over input	0.617 fold enrichment over input	–
B8	0.409 fold enrichment over input	0.138 fold enrichment over input	0.513 fold enrichment over input	–
B9	0.434 fold enrichment over input	0.184 fold enrichment over input	0.53 fold enrichment over input	0.195 fold enrichment over input
B10	0.515 fold enrichment over input	0.214 fold enrichment over input	0.601 fold enrichment over input	0.327 fold enrichment over input
B11	0.467 fold enrichment over input	0.167 fold enrichment over input	0.565 fold enrichment over input	–
B12	0.365 fold enrichment over input	0.15 fold enrichment over input	0.532 fold enrichment over input	–
B13	0.477 fold enrichment over input	0.178 fold enrichment over input	0.587 fold enrichment over input	–
B14	0.367 fold enrichment over input	0.164 fold enrichment over input	0.54 fold enrichment over input	–
B15	0.448 fold enrichment over input	0.17 fold enrichment over input	0.563 fold enrichment over input	0.121 fold enrichment over input
B16	0.484 fold enrichment over input	0.173 fold enrichment over input	0.582 fold enrichment over input	–
B17	0.446 fold enrichment over input	0.161 fold enrichment over input	0.636 fold enrichment over input	–
B18	0.361 fold enrichment over input	0.139 fold enrichment over input	0.534 fold enrichment over input	–
B19	0.48 fold enrichment over input	0.201 fold enrichment over input	0.628 fold enrichment over input	0.282 fold enrichment over input
B20	0.381 fold enrichment over input	0.15 fold enrichment over input	0.508 fold enrichment over input	–
B21	0.422 fold enrichment over input	0.159 fold enrichment over input	0.548 fold enrichment over input	–
B22	0.387 fold enrichment over input	0.134 fold enrichment over input	0.541 fold enrichment over input	–

Source: publication PMC12529666, “Dysregulation of AGO2-miRNA dynamics underlies the AGO2-associated Lessel–Kreienkamp syndrome”
